Source: PubChem BioAssay (NCI)
The panel holds about 83,000 compounds, 20% with a hit somewhere; the sample as a whole holds those more often.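 How to read the values: 0–100, growth inhibition (40 = 60% inhibited); 0, no net growth; -100 to 0, cell death (-40 = 40% of starting cells died; -100 = all dead).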 The source made the active and inactive calls. How the source made its calls: active means growth percent below 10; inactive means the rest.

Legend:
Assay in all cases: NCI-60 one-dose screen, 48 h (100 = growth as untreated, 0 = no growth, -100 = all killed)
Details in all cases: 10 µM unless noted
SK-MEL-2 melanoma = test system: SK-MEL-2 melanoma
EKVX NSCLC = test system: EKVX NSCLC
SN12C renal = test system: SN12C renal
UO-31 renal = test system: UO-31 renal
TK-10 renal = test system: TK-10 renal
ACHN renal = test system: ACHN renal
CAKI-1 renal = test system: CAKI-1 renal
A498 renal = test system: A498 renal
CCRF-CEM leukemia = test system: CCRF-CEM leukemia
MOLT-4 leukemia = test system: MOLT-4 leukemia

Measured: growth

COc1ccc(C(=O)COc2ccc(/C=C3\Oc4ccc(Cl)cc4C3=O)cc2)cc1
inactive: SK-MEL-2 melanoma 71.1% | EKVX NSCLC 86.8% | SN12C renal 103% | UO-31 renal 83.4% | TK-10 renal 105% | ACHN renal 109% | CAKI-1 renal 98.1% | A498 renal 109% | CCRF-CEM leukemia 122%
active: MOLT-4 leukemia -17.8%

CC[C@]12C=CCN3CC[C@@]4(c5ccc(OC)cc5N(C)[C@H]4[C@@](O)(C(=O)OC)[C@@H]1OC(=O)CCC(=O)N[C@@H](Cc1c[nH]c4ccccc14)C(=O)OC)[C@@H]32
inactive: SK-MEL-2 melanoma 54.4% | EKVX NSCLC 93.3% | SN12C renal 71.5% | UO-31 renal 83% | TK-10 renal 87.4% | ACHN renal 93% | CAKI-1 renal 108% | A498 renal 83.4% | CCRF-CEM leukemia 28.9%
active: MOLT-4 leukemia -35.5%

COc1ccc(-c2cn3c(-c4ccc(OC)cc4)cnc3c(Oc3ccc4c(C)cc(=O)oc4c3)n2)cc1
inactive: SK-MEL-2 melanoma 49.4% | EKVX NSCLC 50.2% | SN12C renal 24.5% | UO-31 renal 75% | TK-10 renal 35.7% | ACHN renal 58.1% | CAKI-1 renal 71.7% | A498 renal 52.4% | CCRF-CEM leukemia 93.2%

COc1cnc2c(c1)C(=O)c1c-2n(CCCBr)c(=O)c2cc([N+](=O)[O-])ccc12
inactive: EKVX NSCLC 34.2% | TK-10 renal 36.5%
active: SK-MEL-2 melanoma 6.39% | SN12C renal -15.3% | UO-31 renal -10.8% | ACHN renal 3.87% | CAKI-1 renal 2.8% | A498 renal -29.8% | CCRF-CEM leukemia 8.19% | MOLT-4 leukemia 7.84%

CSc1nc2sc3c(c2c(=O)n1-c1ccc(C(C)C)cc1)CCC(=O)C3
inactive: SK-MEL-2 melanoma 63.8% | EKVX NSCLC 23.1% | A498 renal 96.3%
active: SN12C renal 6.68% | UO-31 renal -67.2% | TK-10 renal 7.34% | ACHN renal -19.9% | CAKI-1 renal -9.77% | CCRF-CEM leukemia -11.8% | MOLT-4 leukemia -12.6%

CN1CCN(Cc2ccc(NC(=O)c3[nH]ncc3Nc3ncnc4sccc34)cc2)CC1
active: SK-MEL-2 melanoma 7.08% | SN12C renal 4.54% | ACHN renal 1.08% | CAKI-1 renal 6.37% | A498 renal -35.5% | CCRF-CEM leukemia 8.16%
inactive: EKVX NSCLC 16.1% | UO-31 renal 14.8% | TK-10 renal 16.3%

O=C(/C=C/c1cccc(Br)c1)c1ccccc1
inactive: SK-MEL-2 melanoma 93.3% | EKVX NSCLC 88% | SN12C renal 96.6% | UO-31 renal 71.1% | TK-10 renal 69.7% | ACHN renal 95.7% | CAKI-1 renal 90.6% | A498 renal 87.5% | CCRF-CEM leukemia 86.2%

CCOC(=O)/C=C/C(=O)[C@H](CC(C)C)NC(=O)[C@H](Cc1ccccc1)NC(=O)OCc1ccccc1
inactive: SK-MEL-2 melanoma 99.8% | EKVX NSCLC 100% | SN12C renal 57.2% | UO-31 renal 44.7% | TK-10 renal 50.1% | ACHN renal 47.5% | CAKI-1 renal 74.8% | A498 renal 77.6%
active: CCRF-CEM leukemia -18.5% | MOLT-4 leukemia 0.254%

Cc1ccc2cnc(N)c(C#Cc3cncc(C(=O)Nc4ccc(CN5CCN(C)CC5)c(C(F)(F)F)c4)c3)c2c1
active: SK-MEL-2 melanoma -62.1% | EKVX NSCLC -93.9% | SN12C renal -97.5% | UO-31 renal -93.3% | TK-10 renal -94.4% | ACHN renal -99.6% | CAKI-1 renal -95.1% | A498 renal -94.2% | CCRF-CEM leukemia -45% | MOLT-4 leukemia -54.8%

COc1cc(NC(N)=NCC(C)(C)COc2ccc(C(F)(F)F)cc2)cnc1C#N
inactive: SK-MEL-2 melanoma 77.3% | EKVX NSCLC 70.5% | SN12C renal 66.8% | UO-31 renal 29.8% | TK-10 renal 62.5% | ACHN renal 62.9% | CAKI-1 renal 62.8% | A498 renal 45.9% | CCRF-CEM leukemia 56% | MOLT-4 leukemia 15.6%

CS(=O)(=O)c1c(Nc2ccccc2)n[nH]c1N
inactive: SK-MEL-2 melanoma 113% | EKVX NSCLC 116% | SN12C renal 95% | UO-31 renal 96.4% | TK-10 renal 90.2% | ACHN renal 102% | CAKI-1 renal 105% | A498 renal 115% | CCRF-CEM leukemia 91.1% | MOLT-4 leukemia 98.6%

CCOC(=O)C(=Cc1ccccc1F)C(=O)OCC
inactive: SK-MEL-2 melanoma 98.4% | EKVX NSCLC 97.6% | SN12C renal 86.9% | UO-31 renal 87.7% | TK-10 renal 123% | ACHN renal 92.7% | CAKI-1 renal 96.5% | A498 renal 131% | CCRF-CEM leukemia 95.8%

Oc1ccccc1N=Cc1c(O)ccc2ccccc12
inactive: SK-MEL-2 melanoma 62.4% | EKVX NSCLC 63.2% | SN12C renal 65.3% | UO-31 renal 57% | TK-10 renal 119% | ACHN renal 59.3% | CAKI-1 renal 47.6% | A498 renal 64.8% | CCRF-CEM leukemia 32.5% | MOLT-4 leukemia 37.1%

C/C(=C(/c1ccc(O)cc1)c1ccc(OCCN2CCCC2)cc1)c1ccccc1
inactive: SK-MEL-2 melanoma 63.1% | EKVX NSCLC 62.5% | SN12C renal 72.4% | UO-31 renal 55.3% | TK-10 renal 79.6% | ACHN renal 68.5% | CAKI-1 renal 65.1% | A498 renal 80.5% | CCRF-CEM leukemia 60.7%
active: MOLT-4 leukemia -1.64%

c1ccc(Sc2ncnc3ccccc23)cc1
inactive: SK-MEL-2 melanoma 44.3% | EKVX NSCLC 84.2% | SN12C renal 69% | UO-31 renal 52.7% | TK-10 renal 96.5% | ACHN renal 90.9% | CAKI-1 renal 65.5% | A498 renal 82% | CCRF-CEM leukemia 48.5% | MOLT-4 leukemia 38%

C=C1CCC2C3(C)COC(c4cccc(Cl)c4)OC3CCC2(C)C1/C=C/C1=CCOC1=O (stereo not drawn)
inactive: SK-MEL-2 melanoma 85.6% | EKVX NSCLC 35.2% | SN12C renal 87.2% | UO-31 renal 38.8% | TK-10 renal 88.3% | ACHN renal 71.5% | CAKI-1 renal 70.6% | A498 renal 64.5% | CCRF-CEM leukemia 48.4% | MOLT-4 leukemia 33.2%

O=C(CO[N+](=O)[O-])Nc1ccc(C(=O)/C=C/c2ccc(Cl)cc2)cc1
inactive: SK-MEL-2 melanoma 81.7% | EKVX NSCLC 67.9% | SN12C renal 46.8% | UO-31 renal 32% | TK-10 renal 45.7% | ACHN renal 62.3% | CAKI-1 renal 74.9% | A498 renal 103% | CCRF-CEM leukemia 20.1%

COc1ccc(CCN2CC=Cn3c2nc2ccccc2c3=O)cc1
inactive: SK-MEL-2 melanoma 46.5% | EKVX NSCLC 64.9% | SN12C renal 32.6% | UO-31 renal 35.2% | TK-10 renal 77.6% | ACHN renal 26.7% | CAKI-1 renal 26.9% | CCRF-CEM leukemia 18.7% | MOLT-4 leukemia 19%
active: A498 renal -7.45%

O=C1C[C@H](Sc2nc(-c3ccc(F)cc3)cc(C(F)(F)F)n2)[C@H]2CO[C@@H]1O2
inactive: SK-MEL-2 melanoma 107% | EKVX NSCLC 107% | SN12C renal 92.4% | UO-31 renal 88.3% | TK-10 renal 99.2% | ACHN renal 88.9% | CAKI-1 renal 81.5% | A498 renal 105% | CCRF-CEM leukemia 51.1% | MOLT-4 leukemia 78.3%

COc1cc(NCCCCN=C(N)NC(N)=NC(C)C)c2ncccc2c1
inactive: SK-MEL-2 melanoma 43.7% | EKVX NSCLC 68% | SN12C renal 32.6% | UO-31 renal 71.6% | TK-10 renal 90.4% | ACHN renal 108% | CAKI-1 renal 116% | A498 renal 133% | CCRF-CEM leukemia 48.8% | MOLT-4 leukemia 54.1%

CC/C=C\C[C@H](F)C/C=C1/C(=O)C=C[C@@H]1C/C=C\CCCC(=O)O
inactive: SK-MEL-2 melanoma 65.2% | EKVX NSCLC 75.1% | SN12C renal 44.3% | UO-31 renal 57.5% | TK-10 renal 128% | ACHN renal 39.5% | CAKI-1 renal 42.5% | A498 renal 106%
active: CCRF-CEM leukemia -7.62% | MOLT-4 leukemia -4.45%

CCOC(=O)c1c2ncccc2n2c(=O)n(-c3ccc(Cl)cc3)nnc12
inactive: SK-MEL-2 melanoma 108% | EKVX NSCLC 68.7% | SN12C renal 103% | UO-31 renal 61% | TK-10 renal 154% | ACHN renal 77.9% | CAKI-1 renal 73.9% | A498 renal 106% | CCRF-CEM leukemia 72% | MOLT-4 leukemia 86.8%

COc1ccc(-c2cc(-c3cccnc3)nc3sc4c(=O)n(-c5ccc(C)cc5)nnc4c23)cc1OC
inactive: SK-MEL-2 melanoma 107% | EKVX NSCLC 103% | SN12C renal 94.6% | UO-31 renal 81.1% | TK-10 renal 115% | ACHN renal 93.7% | CAKI-1 renal 83.1% | A498 renal 88.8% | CCRF-CEM leukemia 104%

CCN(CC)CC#CCOC(=O)[C@]1(C)CCC[C@@]2(C)[C@H]1CC(C=O)=C1C=C(C(C)C)CC[C@@H]12
inactive: SK-MEL-2 melanoma 88% | EKVX NSCLC 77.8% | SN12C renal 77.6% | UO-31 renal 52.6% | TK-10 renal 77.1% | ACHN renal 86.9% | CAKI-1 renal 101% | A498 renal 69.7% | CCRF-CEM leukemia 50.4% | MOLT-4 leukemia 50.1%

CC1=N/C(=C\c2cccc(Br)c2)C(=O)O1
inactive: SK-MEL-2 melanoma 109% | EKVX NSCLC 99.5% | SN12C renal 98.2% | UO-31 renal 90.1% | TK-10 renal 101% | ACHN renal 109% | CAKI-1 renal 100% | A498 renal 119% | CCRF-CEM leukemia 107%

CC/C=C\C[C@H](F)C/C=C1/C(=O)C=C[C@@H]1C/C=C\CCCC(=O)OC
inactive: SK-MEL-2 melanoma 41% | EKVX NSCLC 31.6% | TK-10 renal 50.4% | A498 renal 84.8%
active: SN12C renal -14.4% | UO-31 renal -4.75% | ACHN renal -52% | CAKI-1 renal 9.44% | CCRF-CEM leukemia -21.4% | MOLT-4 leukemia -23.5%

COc1ccc(-c2cc(=O)[nH]c3c(OC)c4ccccc4c(OC)c23)cc1
active: A498 renal -4.12% | MOLT-4 leukemia 6.7%
inactive: SK-MEL-2 melanoma 27.6% | EKVX NSCLC 26.4% | SN12C renal 43.2% | UO-31 renal 31.3% | TK-10 renal 47.8% | ACHN renal 50.5% | CAKI-1 renal 38.7% | CCRF-CEM leukemia 10.8%

Nc1cc(O)cc2cccnc12
inactive: SK-MEL-2 melanoma 110% | EKVX NSCLC 104% | SN12C renal 72.5% | UO-31 renal 48.1% | TK-10 renal 104% | ACHN renal 77.3% | CAKI-1 renal 80.1% | A498 renal 118% | CCRF-CEM leukemia 86.6% | MOLT-4 leukemia 93%
